# Most compounds without a hit are left out; they make up all but 4.4% or so of the library.
# Cav3 T inh = human Cav3.2 channel inhibition, primary screen; 100,000 compounds, 4% hits; Cav3.2-expressing cells, Fluo-4 calcium fluorescence FDSS; stronger effect = lower value; O95180; B-score at 10 µM;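 active means single-dose well whose peak fluorescence ratio is a statistical outlier from its plate by either plate-standardised score or position-corrected B-score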
# IL1B NFkB inh = blocks IL-1B driven NFkB nuclear translocation in HUVEC cells. 94,000 compounds, 0.43% hits. HUVEC IL-1B NFkB p65 nuclear translocation imaging. inhibition, % at 2 µM. AID 796;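 active means inhibition above about 30% together with a positive call from visual inspection of the well image, limit read from the data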;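 further: nuclear over cytoplasmic p65 intensity ratio measured by imaging; 0% = IL-1B stimulated DMSO wells and 100% = unstimulated DMSO wells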
# NFkB transloc pot = enhances IL-1B driven NFkB nuclear translocation | HUVEC IL-1B NFkB p65 nuclear translocation imaging | activation, % at 2 µM | 94,000 compounds, 0.3% hits;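 active means activation above 40%, about the mean plus 3 SD, also judged a hit on visual image review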;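 further: percent activation is computed from the nuclear over cytoplasmic p65 intensity ratio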
# IL1B cytotox = HUVEC cytotoxicity counter-screen, IL-1B stimulated | HUVEC cell count loss, Hoechst imaging | cell count reduction, % at 2 µM | 94,000 compounds, 0.41% hits;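 active means cell count reduction more than 3 SD above the screen-wide mean, cut at about 70% in these data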;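 further: normalized per plate to untreated control cells as the no-loss baseline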
# * hit, by the source's call; · = no result given.
SMILES,Cav3 T inh,IL1B NFkB inh,NFkB transloc pot,IL1B cytotox
COc1ccc(S(=O)(=O)N2CCC(C(=O)N3CCc4ccccc4C3)CC2)cc1,-1.1,-4,4,-50
COc1ccc(N/C(C)=C2/C(=O)C(=O)N(CCO)C2c2ccc(Br)cc2)cc1 (stereo not drawn),0.54,-40,40,-53
CCCCCCc1cc2cc(-c3nnc(-c4ccccc4OC)o3)c(=O)oc2cc1O,-4.2*,0,-1,-8
O=C1CC(c2ccc(F)cc2)CC(O)=C1C=NCCN1CCN(C(=O)Nc2ccccc2)CC1 (stereo not drawn),-4.2*,-1,1,-2
CCC(=O)Nc1ccc(S(=O)(=O)N2CCc3ccccc3C2)cc1,-4.5*,0,0,4
CCn1c(C(=O)N2CCc3ccccc3C2)cc2sccc21,-5.6*,-3,3,-14
COc1ccc(NC(=O)/C(Cl)=C(/Cl)S(=O)(=O)Cc2ccccc2)cn1,1.5,-68,68*,-3
CC1(C)Cc2c(C#N)c(SCCC#N)nc(N3CCOCC3)c2CS1,-3.9*,·,·,·
CCOc1cc(/C=C\c2[nH]c(=O)[nH]c(=O)c2[N+](=O)[O-])ccc1OC(C)CC (stereo not drawn),-0.33,-48,47*,-67
COc1ccc2c(c1)CC/C(=C\C=C\c1ccccc1OC)C2=O,-0.077,-12,13,-19
COc1cccc(C(c2nnnn2CCc2ccccc2)N2CCN(c3ccccc3)CC2)c1OC (stereo not drawn),-4.2*,-5,5,-24
CCc1ccc(-c2nc(CN3CCC(C(=O)NCc4ccc(F)cc4)CC3)c(C)o2)cc1,-7.3*,3,-3,4
COc1ccc(N2CCN(C(=O)CSc3nnc(-c4cccnc4)n3-c3ccc(F)cc3)CC2)cc1,1.4,-5,5,14
CCOc1ccc(S(=O)(=O)N2c3ccccc3CC2C)cc1 (stereo not drawn),-3.6*,-10,10,-1
CC(=O)C1=C(O)C(=O)N(CCc2c[nH]c3ccccc23)C1c1ccc(O)cc1 (stereo not drawn),0.004,-2,2,-36
Cc1ccc(-n2c(Cc3cccn3C)nnc2SCC(=O)NC2CCCCC2)cc1,-1.8,·,·,·
Cc1cc(C)n(C(=O)CCCCCCCCC(=O)n2nc(C)cc2C)n1,-0.66,3,-3,-8
O=C1NC2(CCc3ccccc32)C(=O)N1CCOc1ccc(Cl)cc1 (stereo not drawn),-4.8*,0,0,-5
Cc1[nH]c2ccccc2c1C1C(c2ccccc2)=NN=C(C(C)C)N1O (stereo not drawn),-5.4*,-6,6,2
Fc1ccc(-n2nnc(-c3cccnc3)n2)cc1,0.056,·,·,·
CN(C)S(=O)(=O)N(CC(=O)Nc1ccc2ccccc2c1)c1ccccc1,-9.5*,-1,1,17
O=C(Nc1cc(C(F)(F)F)ccc1-n1cncn1)c1ccc(-c2ccccc2)cc1,0.19,-2,3,-7
COCc1cc(C)nc(OCC(=O)N/N=C/c2ccc(-c3cccc([N+](=O)[O-])c3)o2)c1C#N,·,-3,3,-48
COc1ccc(C(C)NC(=O)C2CCCO2)cc1OC (stereo not drawn),1.3,-5,5,-23
O=C(NCc1ccco1)C1CCN(C(=O)c2cc3sccc3n2Cc2ccc(F)cc2)CC1,-1.7,3,-3,89*
SMILES,Cav3 T inh,IL1B NFkB inh,NFkB transloc pot,IL1B cytotox
O=C(c1ccccc1)N(Cc1ccco1)C1CCS(=O)(=O)C1 (stereo not drawn),0.19,-12,12,-1
COc1c(Cl)cc(Cl)cc1C(=O)Nc1ccccc1N1CCN(C(C)=O)CC1,-0.053,8,-8,-3
CCCn1nnnc1NCc1cccn1C,0.15,-28,28,1
O=C(c1ccco1)N1CCN(Cc2cccc(F)c2)CC1,-0.085,7,-7,-52
CCCCn1c(SCC(=O)N2c3ccccc3Sc3ccccc32)nc2c1c(=O)n(C)c(=O)n2C,-4.8*,5,-5,-1
COc1ccc(C2=NNC(c3cccs3)=Nc3ccc(OC)cc32)cc1,-2.1,-14,14,11
CCOc1ccccc1NC(=O)CSc1nnc(-c2ccccc2Cl)n1Cc1ccco1,-7.7*,-1,1,7
CC(C)(C)C(=O)Nc1nc(C2CCCN2S(=O)(=O)c2ccc(Cl)cc2)cs1 (stereo not drawn),-4*,-3,3,7
COc1ccccc1CC(=O)Nc1ccc(-c2noc(COc3ccc(Br)cc3)n2)cc1,0.67,-50,50*,-8
Cc1ccc(CN(c2ccc(C(=O)NCc3ccccn3)cc2)S(C)(=O)=O)cc1,0.81,-18,18,1
CCOC(=O)CCc1c(C)c2c(C)nn(-c3ccccc3)c2[nH]c1=O,-0.6,32*,-32,-38
O=C(/C=C/c1ccc(F)cc1)NCCC1=CCCCC1,-6.2*,-1,1,-1
O=C(Nc1cccc(F)c1)NC1CCCCC1,0.57,-27,27,-23
O=C(NCCCN1CCCC1)C1CCN(C(=O)c2cc3sccc3n2Cc2ccc(F)cc2)CC1,0.37,-10,10,9
CCCC(=O)NC(Nc1cccc(C(F)(F)F)c1)C(Cl)(Cl)Cl (stereo not drawn),-5*,-2,2,15
CCCC(C)NC(=O)c1nc(-c2ccccc2)n(-c2ccccc2)n1 (stereo not drawn),-4.9*,2,-2,0
